# Reference: PubChem BioAssay (NCATS)
# Results filed as inconclusive are left out. A number with no mark means an inactive call. The source made the active and inactive calls. The call rests on the fitted dose curve; in most records, active means well fitted inhibition curve with a large enough effect; inconclusive means small, poorly fitted or top-dose-only effect; inactive means no such curve, though single readings can be large or run the other way.
# Assay: qHTS to identify inhibitors of the type 1 interferon - major histocompatibility complex class I in skeletal muscle: primary screen against the NCATS Mechanism Interrogation Plate v5.0 (MIPE) Libary (AID 1347411); further: nearly all actives have a fitted effect of over 65% in size;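 on activity change, negative = inhibition: plate controls were vehicle for no effect and reference inhibitor for full effect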
# Conditions: iHSKM cells + IFN-b, HiBiT-tagged MHC-I luminescence, 24 h; series mostly up to 45.8 µM; activity change, negative = inhibition: at the top concentration
# In short: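 Cells were genome-edited human myoblasts carrying a HiBit tag on endogenous HLA-B. They were treated with IFN-beta (4.0 ng/ml) and titrated compounds (top 46 uM) for 24 hrs before lytic HiBiT detection.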
# Potency means the concentration at half of the fitted maximal effect.
SMILES,"activity change, negative = inhibition",Potency
CC1(C)CCC(c2ccc(Cl)cc2)=C(CN2CCN(c3ccc(C(=O)NS(=O)(=O)c4ccc(N[C@H](CCN5CCOCC5)CSc5ccccc5)c(S(=O)(=O)C(F)(F)F)c4)cc3)CC2)C1,-28.2%,
Cc1cn(-c2cc(NC(=O)c3ccc(C)c(Nc4nccc(-c5cccnc5)n4)c3)cc(C(F)(F)F)c2)cn1,-15.4%,
CC[C@@]1(O)C(=O)OCc2c1cc1n(c2=O)Cc2cc3cc(O)ccc3nc2-1,,3.3 µM (active)
Cc1c(C)n(Cc2ccc(-c3ccccc3C(=O)O)cc2)c2ccc(C(=O)N[C@@H](C)c3ccc([N+](=O)[O-])cc3)cc12,-22.5%,
CCN(CC)CCCCNc1ncc2cc(-c3cc(OC)cc(OC)c3)c(NC(=O)NC(C)(C)C)nc2n1,,29.4 µM (active)
Cc1cc(Nc2ncnc3ccc(-c4ccc(CNCCS(C)(=O)=O)o4)cc23)ccc1Oc1ccn2ncnc2c1,-18.1%,
OCc1ccc(-c2ccc(-c3ccc(CO)s3)o2)s1,,33 µM (active)
Cc1c(Cn2c(C)nc3c(C(=O)O)cc(N4CCOCC4)cc32)cccc1C(F)(F)F,-17.1%,
COc1ccc(OC)c(-c2nnc3ccc(-c4ccc(OC)c(O[C@@H]5CCOC5)c4)nn23)c1,-22.9%,
Cc1nc2ccc(CN(C)c3ccc(C(=O)N[C@@H](CCC(=O)O)C(=O)O)s3)cc2c(=O)[nH]1,14%,
Clc1ccc2ncc(-c3cccc(NC4CNC4)n3)n2c1,-2.29%,
COc1cccc(-c2ccc(NC(=O)C3=C(C(=O)O)CCC3)c(F)c2)c1,-40.5%,
Cc1ccc(NC(=O)C2(c3ccc4c(c3)OC(F)(F)O4)CC2)nc1-c1cccc(C(=O)O)c1,-16.4%,
COc1ccc2c(OCc3nnc4ccc(-c5ccccc5)nn34)ccnc2c1,-21.7%,
O=C(CCCCCCC(=O)Nc1ccc([C@H]2O[C@@H](CSc3nc(-c4ccccc4)c(-c4ccccc4)o3)C[C@@H](c3ccc(CO)cc3)O2)cc1)NO,14.6% [at 8.44 µM],
O=C(c1cncc(Br)c1)N1CCC(N2CCCC2)CC1,-17.7%,
CC(=O)SC[C@@H](C)C(=O)N1CCC[C@H]1C(=O)N[C@@H](Cc1ccccc1)C(=O)O,11%,
COc1cc(C(=O)NS(=O)(=O)c2ccccc2C)ccc1Cc1cn(C)c2ccc(NC(=O)OC3CCCC3)cc12,6.98%,
CCN1CCN(Cc2ccc(-c3cc4c(N[C@H](C)c5ccccc5)ncnc4[nH]3)cc2)CC1,,18.6 µM (active)
C#Cc1cccc(Nc2ncnc3cc(OC)c(OCCCCCCC(=O)NO)cc23)c1,,1.65 µM (active)
Cc1cc(Nc2nc(N[C@@H](C)c3ccc(F)cc3)c(C#N)cc2F)n[nH]1,,2.08 µM (active)
C[C@@]12O[C@@H](C[C@]1(O)CO)n1c3ccccc3c3c4c(c5c6ccccc6n2c5c31)CNC4=O,,0.739 µM (active)
O=C(O)c1ccc2c(c1)nc(Nc1cccc(Cl)c1)c1ccncc12,,16.5 µM (active)
